HIF activator – HIF pathway transcriptional activation | U2OS HRE-luciferase reporter, luminescence; normalized: DMSO 0%, desferrioxamine 100% | activation, % at 7.5 µM (by protocol) | actives 0.32% (n = 300,000) | AID 1910;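 active = mean activation of at least 10% of the iron chelator positive control signal, with at least half of replicates also reaching 10%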
Jurkat NFkB inh – inhibitors of the PMA/ionomycin-induced NF-kB reporter in Jurkat cells | PMA/ionomycin-induced NF-kB luciferase reporter, luminescence | AID 435003 | actives 0.53% (n = 330,000) | inhibition, % at 4 µM; in the data active = inhibition above about 50%
F508del corr – correctors of CFTR F508del function in bronchial epithelial cells | CFBE cells, YFP halide quenching; stimulated with forskolin plus potentiator P3; % fluorescence drop versus neutral controls | activity (quench increase), % at 7.58 µM | actives 0.36% (n = 350,000) | AID 720511;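 active = mean added fluorescence quench of at least 8% versus neutral control, with both replicates also reaching 8%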;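 note: cells transiently co-express mutant CFTR-F508del with the halide-sensitive YFP; corrector assay measuring rescue of mutant channel to the surface after 24 h compound exposure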
697 NFkB inh – inhibitors of the PMA/ionomycin-induced NF-kB reporter in 697 B cells; actives 0.33% (n = 330,000); AID 435022; 697 B-cell NF-kB luciferase reporter, 16 h; inhibition, % at 4 µM; in the data active = inhibition above about 35%
697 NFkB conf – inhibitors of the PMA/ionomycin-induced NF-kB reporter in 697 B cells, retest; shares compounds with 697 NFkB inh; 697 B-cell NF-kB luciferase, 16 h; inhibition, % at 4 µM; actives 35% (n = 2,000); AID 449746; in the data active = inhibition mostly above about 28%, no sharp cut-off; inactive = mostly below about 22%
A number is an active result; n = inactive; x = not tested or not shown. This is a sample that favours compounds with a hit; in the whole collection about 0.93% have one here.

SMILES | HIF activator | Jurkat NFkB inh | F508del corr | 697 NFkB inh | 697 NFkB conf
CCCNC(=O)N[C@H]1C=C[C@H](CC(=O)NCCc2ccccc2)O[C@@H]1CO | x | x | n | x | x
O=C1CN(C(=O)c2ccccc2)c2ccccc2N1 | n | n | x | n | x
CC1CCCN(C(=O)CSc2nnc3n(C4CCCC4)c(=O)c4ccccc4n23)C1 (stereo not drawn) | n | n | x | 35.2 | n
Cc1ccc2oc(-c3ccc(NC(=O)CC(C)C)cc3)nc2c1 | x | n | n | n | n
Cc1nnc2ccc(-c3cccc(NS(=O)(=O)c4cc(F)ccc4F)c3)nn12 | n | n | n | 38.3 | n
Cc1ccccc1NC(=O)CN1C(=O)NC2(CCCCC2)C1=O | n | n | x | n | x
Cn1c(C(=O)NCc2cccs2)cc2oc3ccccc3c21 | n | n | x | n | n
O=C(COC(=O)CCC1CCCC1)Nc1ccccc1Br | x | n | n | n | x
Cc1ccc(S(=O)(=O)N2CCOCC2)cc1NC(=O)CSc1ccccn1 | n | n | n | n | x
O=C(c1ccc2nc[nH]c2c1)N1CCc2ccccc2C1 | n | n | n | n | x
COCCCNc1nc2cc(OC)c(OC)cc2c2nc(-c3ccccc3)nn12 | n | n | n | 37.2 | n
C=Cn1cc[n+](CC(=O)c2cccs2)c1 | n | n | n | n | x
CCOC(=O)c1cc(CC)sc1NC(=O)c1ccc(N2CCOCC2)c([N+](=O)[O-])c1 | n | n | n | n | x
C[C@H](CO)N1C[C@H](C)[C@@H](CN(C)C(=O)Nc2ccc3c(c2)OCO3)Oc2ccc(NC(=O)Nc3ccc(C(F)(F)F)cc3)cc2CC1=O | x | x | n | x | x
COc1ccc(C#Cc2ccc([C@@H]3[C@@H](CO)N4CCCCN(Cc5ccccc5F)C[C@H]34)cc2)cc1 | x | x | n | x | x
Cc1noc(C)c1S(=O)(=O)N(C)C[C@H]1Oc2ccc(NS(=O)(=O)c3cn(C)cn3)cc2CC(=O)N([C@H](C)CO)C[C@@H]1C | x | x | n | x | x
CC(C)C(=O)Nc1ccc(NC(=O)c2ccc3c(c2)OCO3)cc1 | n | n | n | 49.6 | 43.0
C[C@H](CO)N1C[C@H](C)[C@H](CN(C)C(=O)Nc2ccc3c(c2)OCO3)Oc2ccc(NC(=O)Nc3cccc4ccccc34)cc2CC1=O | x | x | n | x | x
O=C(O)c1cc(N/N=C/c2ccc3c(c2)OCO3)ccc1Cl | n | n | n | n | x
Cc1ccc(S(=O)(=O)Nc2ccc3c(c2)CC(=O)N([C@@H](C)CO)C[C@@H](C)[C@H](CN(C)Cc2ccc(C(=O)O)cc2)O3)cc1 | x | x | n | x | x
CCC(=O)N1CC2(C1)[C@@H](c1ccc(-c3cccc(OC)c3)cc1)[C@@H](CO)N2C(C)=O | x | x | n | x | x
C[C@@H]1CN([C@H](C)CO)C(=O)c2cc(NS(=O)(=O)c3ccccc3)ccc2O[C@@H](C)CCCCO[C@@H]1CN(C)C(=O)c1ccncc1 | x | x | n | x | x
C[C@@H]1CN([C@@H](C)CO)C(=O)c2c(c3ccccc3n2C)-c2ccccc2CO[C@@H]1CN(C)C(=O)c1cc(Cl)cc(Cl)c1 | x | x | n | x | x
O=C(c1ccccn1)N1CC[C@@H]2[C@@H](CO)Nc3ccc(-c4ccc(F)cc4)cc3[C@@H]21 | x | x | n | x | x
COc1ccc(CN2CC3(C2)CN(C(=O)CN(C)C)[C@H](CO)c2[nH]c4cc(OC)ccc4c23)cc1 | x | x | n | x | x
SMILES | HIF activator | Jurkat NFkB inh | F508del corr | 697 NFkB inh | 697 NFkB conf
Cn1c(=O)cc(Nc2ccccc2)c2c(=O)n(-c3ccccc3)c(=O)n(-c3ccccc3)c21 | n | n | n | 42.8 | 32.3
CCCC1CCC(c2nc(-c3cccnc3)no2)CC1 (stereo not drawn) | n | n | x | n | x
O=C(COc1ccc2c3c(c(=O)oc2c1)CCC3)N1CCCC1 | n | n | n | n | x
CC1CCCC(C)N1C(=O)COC(=O)CSc1ccc(C(N)=O)cc1[N+](=O)[O-] (stereo not drawn) | n | n | n | 35.1 | n
COc1ccc(OCc2cccc(C(=O)NN)c2)cc1 | n | n | x | 67.8 | 29.0
CC(C)NC(=O)Nc1cccc2c1O[C@@H](CN(C)S(=O)(=O)c1cccs1)[C@H](C)CN([C@H](C)CO)C2=O | x | x | n | x | x
COc1ccc(C(=O)N/N=C/c2cc(Br)ccc2O)cc1OC | 39.5 | n | n | 37.0 | n
C[C@H](CO)N1C[C@H](C)[C@@H](CN(C)C(=O)CC2CC2)Oc2cc(C#CC3CC3)ccc2S1(=O)=O | x | x | n | x | x
COc1cc(CN(C2CCCCC2C)S(=O)(=O)c2ccc(S(=O)(=O)NC3CC3)cc2)cc(OC)c1OC (stereo not drawn) | n | n | x | 36.2 | n
O=C(Nc1ccccc1F)N[C@@H]1CC[C@H](CCNS(=O)(=O)c2ccccc2)O[C@H]1CO | x | x | n | x | x
COc1ccc(CNC(=S)N/N=C/c2ccc(OC)c(OC)c2)cc1 | n | n | x | n | x
Cc1ccc(-c2cnn3c(N4CCOCC4)cc(C)nc23)cc1 | n | n | x | n | n
COc1ccccc1-c1cn(CC[C@H]2CC[C@H](NC(=O)c3cnccn3)[C@H](CO)O2)nn1 | x | x | n | x | x
O=Cc1cc(N=Nc2cccc(C(=O)O)c2)ccc1O | n | n | n | n | x

Compound activity deposited in PubChem by several laboratories.
